Here are results for 100 molecules from PubChem BioAssay AID504339 (National Center for Advancing Translational Sciences (NCATS), 2011).

Among all 390,000 compounds or so, about 17,000 (4.4%) were called active. Not shown: some 8% with an inconclusive outcome. Shown is part of a subset that was picked to be rich in actives. Where a call stands in place of a potency, no number is given. Values without a mark were called inactive. Calls follow the shape of the dose curve; as a rule, active = well fitted inhibition curve with a large enough effect; inconclusive = small, poorly fitted or top-dose-only effect; inactive = no such curve, though single readings can be large or run the other way.
Potency is read from the fitted curve at half-maximal effect.

In the experiment the target is Lysine-specific demethylase 4A (Homo sapiens) (UniProt O75164). Nature of the experiment: qHTS Assay for Inhibitors of JMJD2A-Tudor Domain. Also: nearly all actives have a fitted effect of over 50% in size. As to conditions: AlphaScreen JMJD2A-Tudor / H3K4me3 peptide binding; series mostly up to 114 µM.
Chain of Lysine-specific demethylase 4A (Homo sapiens) (O75164 whole entry, looked up, the tested form may be a part): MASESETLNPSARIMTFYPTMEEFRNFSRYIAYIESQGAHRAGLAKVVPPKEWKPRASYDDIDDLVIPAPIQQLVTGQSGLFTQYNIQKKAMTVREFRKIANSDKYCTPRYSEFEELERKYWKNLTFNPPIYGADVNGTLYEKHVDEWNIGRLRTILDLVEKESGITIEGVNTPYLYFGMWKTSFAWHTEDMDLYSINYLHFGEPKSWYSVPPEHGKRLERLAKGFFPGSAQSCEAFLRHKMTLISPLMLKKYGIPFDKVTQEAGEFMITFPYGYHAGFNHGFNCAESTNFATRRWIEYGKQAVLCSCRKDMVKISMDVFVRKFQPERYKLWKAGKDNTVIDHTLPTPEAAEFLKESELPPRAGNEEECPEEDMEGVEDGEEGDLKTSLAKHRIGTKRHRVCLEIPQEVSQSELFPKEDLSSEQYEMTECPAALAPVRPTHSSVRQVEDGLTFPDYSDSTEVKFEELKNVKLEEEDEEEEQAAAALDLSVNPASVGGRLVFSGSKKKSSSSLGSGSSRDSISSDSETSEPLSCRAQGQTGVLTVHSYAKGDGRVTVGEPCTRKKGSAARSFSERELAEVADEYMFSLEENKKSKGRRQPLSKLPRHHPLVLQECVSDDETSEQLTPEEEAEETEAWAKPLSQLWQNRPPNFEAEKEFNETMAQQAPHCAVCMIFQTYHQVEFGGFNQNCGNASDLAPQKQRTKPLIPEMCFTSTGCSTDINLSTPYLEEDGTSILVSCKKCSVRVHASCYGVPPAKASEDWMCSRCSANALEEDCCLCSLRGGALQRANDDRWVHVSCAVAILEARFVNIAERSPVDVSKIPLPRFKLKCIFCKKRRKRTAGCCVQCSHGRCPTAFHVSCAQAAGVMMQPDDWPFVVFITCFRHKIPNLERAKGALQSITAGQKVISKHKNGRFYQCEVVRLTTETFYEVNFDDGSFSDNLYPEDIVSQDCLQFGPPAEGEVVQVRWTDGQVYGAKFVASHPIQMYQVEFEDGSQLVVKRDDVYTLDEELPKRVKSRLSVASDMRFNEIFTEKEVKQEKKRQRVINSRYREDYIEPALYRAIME
Consider `C=CCc1ccc(OCC(O)CN2CCN(Cc3ccccc3)CC2)c(OC)c1` (stereo not given), for which the Potency entry is “inactive”.

As to `COc1cccc(-c2nnc3n(CCc4ccccc4)c(=O)c4ccccc4n23)c1O`, the Potency result was “inactive”.

Take `Fc1ccc(-c2ccc(CNCc3ccccn3)o2)cc1Cl`: the Potency is 63.1 µM (active).

Take `COc1ccc(N2C(=O)CC(Sc3n[nH]c(-c4ccc(C)cc4)n3)C2=O)cc1` (stereo not given): the Potency was 2 µM (active).

Take `COc1ccccc1/C=C/c1nc(C#N)c(NC(C)c2ccccc2)o1` (stereo not given): the Potency entry was “inactive”.

In the case of `Cc1ccc(O)c(NC(=O)CCS(=O)(=O)c2nc(-c3ccc4c(c3)OCO4)cc(C(F)(F)F)n2)c1`, the Potency result was “inactive”.

Turning to `O=C(NCCS(=O)(=O)N1CCN(c2ccc(F)cc2)CC1)c1ccccc1Br`, the Potency entry is “inactive”.

For `COC(=O)CCNc1ccc2c(c1)OCCO2`, the Potency entry is “inactive”.

As for `COc1cc(C(CC(=O)NCCC(C)C)N2Cc3ccccc3C2=O)cc(OC)c1OC` (stereo not given), the Potency result is “inactive”.

In the case of `Cc1ccc(NC(=O)CCC(=O)N/N=C/c2ccco2)c(C)c1`, the Potency entry was “inactive”.

Consider `CCOC(=O)c1cc2c(=O)n3ccccc3nc2n(CCCOC)c1=NC(=O)C(C)(C)Oc1ccc(Cl)cc1`, for which the Potency entry was “inactive”.

Consider `O=C(Cn1cc(SCc2ccccc2)c2ccccc21)N1CCCCC1`, for which the Potency result is “inactive”.

Consider `CCC(=O)NNc1cc(=O)c2c(=O)n(C)c(=O)n(C)c2[nH]1`, for which the Potency result is “inactive”.

As to `Cc1nc(SCC(=O)NC2CCCC2)[nH]c(=O)c1C`, the Potency entry is “inactive”.

Regarding `Cc1c(CNC(C)c2ccccc2)c(C(=O)O)c(C)n1Cc1c(F)cccc1Cl` (stereo not given), the Potency entry was “inactive”.

`O=C(NC1CC(=O)N(c2ccc(F)cc2)C1)c1cccs1` (stereo not given): the Potency entry was “inactive”.

Take `C=CC[n+]1c(-c2ccc(C)cc2)csc1NNC(=O)Nc1ccccc1`: the Potency was 28.2 µM (active).

Take `Cc1nc(Nc2ccc3c(c2)OCCO3)c2nnn(Cc3ccccc3Cl)c2n1`: the Potency entry was “inactive”.

As to `CN(CC(=O)Nc1cccc(C(F)(F)F)c1)S(=O)(=O)c1cccs1`, the Potency entry is “inactive”.

`C=CCN(C(=O)c1cc(C)cc(C)c1)C1(C(=O)Nc2ccccc2)CCN(C(C)C)CC1`: the Potency result is “inactive”.

On to `COc1ccc(S(=O)(=O)NCC(c2ccco2)N2CCOCC2)cc1` (stereo not given), for which the Potency entry was “inactive”.

For the molecule `COc1ccc(NC(=O)C2CCN(c3ccc(Sc4ccc(C)cc4)nn3)CC2)c(OC)c1`, the Potency entry was “inactive”.

Consider `CCOC(=O)c1c(C)oc2nc(C)nc(N3CCN(c4ccc(OC)cc4)CC3)c12`, for which the Potency is 39.8 µM (active).

Regarding `Cc1cc(C)cc(NC(=O)Cc2csc(C)n2)c1`, the Potency entry was “inactive”.

Consider `Cc1cccc(NC(=O)Cn2c(=O)n(CCC(C)C)c(=O)c3cccnc32)c1`, for which the Potency result was “inactive”.

As for `CCS(=O)(=O)N1Cc2ccccc2CC1C(=O)Nc1ccc(OC)cc1OC` (stereo not given), the Potency entry was “inactive”.

Consider `CC1=C(C(=O)OCc2ccc(C)cc2)C(c2c(Cl)cccc2Cl)CC(=O)N1` (stereo not given), for which the Potency result is “inactive”.

As to `Cc1cccc(N2CCN(C(c3ccccc3)c3nnnn3CC3CCCO3)CC2)c1C` (stereo not given), the activity change, negative = inhibition was -8.9% [at 11.4 µM].

For the molecule `CSc1ccc(C2c3c(oc4ccccc4c3=O)C(=O)N2CCCN2CCOCC2)cc1` (stereo not given), the Potency result was “inactive”.

`CC1CCN(C(=O)c2ccc3c(c2)NC(=O)CN3)CC1`: the Potency result is “inactive”.

For `CCOC(=O)c1ccc(NC(=O)CSc2nc3c([nH]c4ccccc43)c(=O)n2C)cc1`, the Potency result is “inactive”.

With `Cc1cc(C)c2oc(C(=O)Nc3ccc(S(=O)(=O)N(C)c4ccccc4)cc3)cc(=O)c2c1`, the Potency result was “inactive”.

Take `CC(C)n1c(-c2ccncc2)n[nH]c1=S`: the Potency is 22.4 µM (active).

For the molecule `COc1cc(/C=N\Nc2nc(-c3cccs3)c(NC(C)=O)s2)ccc1O`, the Potency is 25.1 µM (active).

As for `Cc1cc(C(=O)O)ccc1[N+](=O)[O-]`, the Potency result was “inactive”.

Take `Cc1cc(C)n(-c2ccc(NC(=O)C3CCCCN3C(=O)c3cccs3)cc2)n1` (stereo not given): the Potency result is “inactive”.

Turning to `Cc1ccccc1CSc1nnc(-c2cccnc2)n1N`, the Potency result was “inactive”.

`COc1ccccc1C1/C(=C(/O)c2ccc(C)cc2)C(=O)C(=O)N1Cc1ccco1` (stereo not given): the Potency result was “inactive”.

For the molecule `COC(=O)c1ccccc1NC(=O)C(Cc1ccccc1)N1Cc2ccccc2C1=O` (stereo not given), the Potency result is “inactive”.

For `c1ccc(CSc2nnc(-c3ccco3)c(-c3ccco3)n2)cc1`, the Potency is 17.8 µM (active).

As to `CCOC(=O)c1[nH]c(C)c(CCC(=O)NCc2ccccc2C)c1C`, the Potency result is “inactive”.

As to `Cc1ccc(C(=O)O)cc1-c1ccc(/C=C2\SC(=O)N(CC(=O)Nc3ccc4c(c3)OCO4)C2=O)o1`, the Potency was 35.5 µM (active).

As for `CN(C)c1nccc(NCc2ccccc2)c1C#N`, the Potency result is “inactive”.

Take `CCN(C(=O)CSc1nnc(C)n2c1cc1occc12)c1ccccc1`: the Potency result is “inactive”.

As for `Cc1nc(CNc2ncnc3ccc(-c4ccc5c(c4)OCO5)cc23)cs1`, the Potency is 79.4 µM (active).

With `COC(=O)c1nc(NC(=O)c2ccccc2)n[nH]1`, the Potency entry is “inactive”.

On to `CCN1CCN(Cc2c(O)ccc3oc(C)c(C(=O)Nc4ccc(C)cc4C)c23)CC1`, for which the Potency entry is “inactive”.

For `Cn1nnnc1Sc1ncnc2scc(-c3ccccc3[N+](=O)[O-])c12`, the Potency entry is “inactive”.

On to `CCc1ccc(C2CC(=O)c3c([nH]c(C(=O)OCc4ccc(C)cc4)c3C)C2)cc1` (stereo not given), for which the Potency entry is “inactive”.

In the case of `COc1ccccc1Nc1c2c(nc3ccc(NC(=O)/C=C/c4cc(OC)c(OC)c(OC)c4)cc13)CCCC2`, the Potency was 15.8 µM (active).

`CCOC(=O)C1=C(CN2CCCCCC2)NC(=O)NC1c1cccc([N+](=O)[O-])c1` (stereo not given): the Potency entry is “inactive”.

Take `Cc1ccc(Cl)cc1N1CCN(C(=O)c2cnc3c(-c4ccc(F)cc4)c(C)nn3c2C)CC1`: the Potency result was “inactive”.

With `CCSc1ncc(Cl)c(C(=O)Nc2c(C(=O)c3ccccc3)oc3ccccc23)n1`, the Potency entry is “inactive”.

For the molecule `Cc1cccc(N2CCN(Cc3c(C)n(C)n(-c4ccccc4)c3=O)CC2)c1C`, the Potency entry was “inactive”.

For `CCOc1ccc(/C(O)=C2/C(=O)C(=O)N(Cc3cccnc3)C2c2ccc(N(C)C)cc2)c(C)c1` (stereo not given), the Potency was 56.2 µM (active).

Take `Cc1ccc(-c2noc(-c3nnn(-c4cccc(C(F)(F)F)c4)c3N)n2)cc1`: the Potency result was “inactive”.

Turning to `CCc1cccc(NC(=O)CN(c2ccc(C)c(C)c2)S(=O)(=O)c2ccsc2C(=O)OC)c1`, the Potency result was “inactive”.

As for `COc1ccc(C(=O)Nc2nonc2-c2ccc(OC)c(OC)c2)cc1Cl`, the Potency result was “inactive”.

As to `CCc1ccc(NC(=O)c2cc(S(=O)(=O)N3CCCC(C)C3)cn2C)cc1` (stereo not given), the Potency entry is “inactive”.

Turning to `Cc1cc(C)n(CC(O)COc2ccc(C(C)(C)C)cc2)n1` (stereo not given), the Potency is 79.4 µM (active).

`CCN(CC)c1nc(C#N)nc(OC)n1`: the Potency result was “inactive”.

For the molecule `Cc1cc(S(=O)(=O)NCc2ccccn2)c(Cl)cc1Cl`, the Potency result is “inactive”.

In the case of `CCN(CC)c1ccc(/C=N/NC(=O)c2cnccn2)c(O)c1`, the Potency result is “inactive”.

Take `COc1ccc2oc(-c3ccc(C)c(NC(=O)c4sc5ccccc5c4Cl)c3)nc2c1`: the Potency result was “inactive”.

With `Cc1cc(/C=N/n2cnnc2)c(C)n1-c1ccc2ncccc2c1`, the Potency result was “inactive”.

In the case of `CCOC(=O)c1nc(-c2ccc3c(c2)OCO3)[nH]c1C`, the Potency entry was “inactive”.

With `C/C=C/c1ccc(OCCCCN2CCC(C)CC2)c(OC)c1`, the Potency is 3.16 µM (active).

On to `CCOc1ccc(NC(=O)c2cn(C3CCCCC3)c(=O)c3c2c2ccccc2n3C)cc1`, for which the Potency entry was “inactive”.

`CCn1c2ccccc2c2cc(NC(=O)COc3ccc(C)cc3C)ccc21`: the Potency entry was “inactive”.

Consider `CC(NS(=O)(=O)c1ccccc1)c1n[nH]c(=S)n1-c1ccccc1` (stereo not given), for which the Potency is 25.1 µM (active).

Turning to `Cc1cc(/C=C2/SC(=O)N(CC(=O)N3CCCC3)C2=O)c(C)n1C`, the Potency entry is “inactive”.

For the molecule `Cn1c(=O)c2c(ncn2CC(=O)Nc2cccc(C(F)(F)F)c2)n(C)c1=O`, the Potency entry is “inactive”.

For `C#CCOc1ccccc1/C=C1/C(=O)ON=C1C`, the Potency entry was “inactive”.

As for `O=C(Cn1nc(CNc2ccc(Cl)cc2)[n+]2c1CCCCC2)c1ccc(Cl)cc1`, the Potency was 44.7 µM (active).

Turning to `O=C(O)CSc1ccc(S(=O)(=O)N2CCCC2)cn1`, the Potency entry is “inactive”.

Take `O=C(Nc1nnc(Cc2ccc(Cl)cc2)s1)c1cccnc1`: the Potency entry is “inactive”.

Turning to `Cn1c(=O)cc(OCC(=O)N2CCN(c3ccccc3)CC2)c2ccccc21`, the Potency entry was “inactive”.

For the molecule `Cc1nn(-c2ccc(N3CCCCC3)nn2)c(C)c1CCC(=O)NCc1ccc(F)cc1`, the Potency result is “inactive”.

Regarding `Cc1ccc(NN=Nc2nc3c([nH]2)c(=O)n(C)c(=O)n3C)cc1`, the Potency is 14.1 µM (active).

As to `Cc1ccc(S(=O)(=O)N(CC(=O)Nc2ccc(Cl)cc2Cl)c2ccccc2C)cc1`, the Potency entry is “inactive”.

`Cc1sc2nc(CSCC(=O)NC3CCCCC3)[nH]c(=O)c2c1C`: the Potency result was “inactive”.

As for `Nc1ccc(C(=O)Nc2ccccc2N)cc1`, the Potency result was “inactive”.

Regarding `CCOc1ccc(CCNC(=O)c2ccc3c(c2)sc2nc(-c4ccc(F)cc4)cn23)cc1OCC`, the Potency entry was “inactive”.

With `CCOC(=O)c1ccc(NC(=O)CCn2cnnn2)cc1`, the Potency entry is “inactive”.

For the molecule `Cc1ccc(-n2cnc3cc(C(=O)NCCC4=CCCCC4)ccc32)cc1Cl`, the Potency result is “inactive”.

For `Cc1ccc(S(=O)(=O)NCCSc2ccccc2)cc1[N+](=O)[O-]`, the Potency result is “inactive”.

On to `C=CCn1c(-c2ccc3[nH]c(C)c(C)c3c2)n[nH]c1=S`, for which the Potency was 50.1 µM (active).

For `COc1ccc(C2Nc3ccccc3C(=O)N2Cc2ccc(Cl)cc2)cc1COc1ccc(NC(C)=O)cc1` (stereo not given), the Potency result was “inactive”.

Regarding `Cc1cccc(NC(=S)NCCc2ccc(Cl)cc2)c1C`, the Potency result was “inactive”.

Consider `Oc1c(CN2CCOCC2)ccc(CN2CCOCC2)c1O`, for which the Potency is 3.55 µM (active).

Consider `O=S(=O)(NCC(c1ccccc1)N1CCc2ccccc21)c1ccccc1` (stereo not given), for which the Potency was 22.4 µM (active).

For `Cc1ccc(NC(=O)c2oc3ccc(S(=O)(=O)N4CCCCC4)cc3c2C)cc1Cl`, the Potency entry was “inactive”.

In the case of `Cc1ccc2cccc(NC(=O)c3cccc4ccccc34)c2n1`, the Potency entry was “inactive”.

`CCOc1cc(CO)ccc1OCC(=O)N1CCCCC1`: the Potency entry was “inactive”.

For the molecule `Cc1cccc(NS(=O)(=O)c2ccc(C)c(C(=O)NCC(c3ccccc3)N(C)C)c2)c1` (stereo not given), the Potency result is “inactive”.

Regarding `Cc1nn(C)cc1C(=O)NNC(=S)Nc1ccc(Cl)cc1`, the Potency entry was “inactive”.

As for `COc1ccc(NC(=O)CN(C)C(=O)c2cc(-c3ccc(C)o3)nc3ccccc23)cc1`, the Potency is 89.1 µM (active).

On to `O=C(CSc1ncc(CO)n1Cc1ccc(F)cc1)NCc1ccco1`, for which the Potency result is “inactive”.

In the case of `COC(=O)CC1Oc2ccccc2-n2cc(-c3ccccc3)nc21` (stereo not given), the Potency result was “inactive”.

For `Cc1cccc(N2CCN(C(=O)c3oc(=O)c4ccccc4c3-c3ccccc3)CC2)c1C`, the Potency result was “inactive”.
